# Experimental data taken from the supplement of paper PMC11417369.
# The full ranking holds about 25,000 sequences; the median of “ln(normalized median fluorescence intensity)” is about 9.7, and the highest 2% start at about 11. For the sample, the highest values were picked, then their nearest neighbours and some sequences at random.
# Tested on: PfAP2-HC AP2 domain (GST-tagged)
# Experiment: gcPBM binding intensity (ln(normalized median fluorescence intensity)); higher = stronger DNA binding
# Outline: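 Plasmodium falciparum DNA-binding domains carrying a GST tag were expressed in E. coli and applied for 1 h, at about 25 μg on average, to an Agilent 4 × 180k array. The array held primer-extended double-stranded 36-bp intergenic genomic probes together with negative controls, and binding took place in 1× PBS with 1% milk, 0.2 mg/ml BSA, 0.5% salmon testes DNA and 0.03% Triton X-100. An Alexa488 anti-GST antibody detected bound protein, and the array was scanned at 488 nm. Binding intensity is taken as the highest Masliner-normalised natural-log median intensity across replicate spots of either probe orientation.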
row,Sequence,gcPBM binding intensity (ln)
1,CCAACAAAAATAAGCACACACAAATATACATACATA [CACACA_site3606],11.1
2,ATTAAATACATTAACACACACACAAATATGTACATA [CACACA_site7372],11
3,TTTTGAAGTAATACATGTACTTAAATTACTAAAAAA [XGTACX_site1955],9.47
4,AACATTCTATGTTGCACACAAAGAGAAAAATTTATT [CACACA_site3995],9.78
5,AAATATAAATATACTCGTACATATATATATATATAT [XGTACX_site6940],9.72
6,ATTTTGTGTAGTGATGCATGTTATATATATATTTGA [TGCATGCA_site422],9.83
7,TTGTTTATTTGTAAAGCTAACAAGAAATGTGAATAT [CACACA_negctrl_site931],9.51
8,TCATAGTAGAAACACACACACACACCCATATATATA [CACACA_site1737],11.3
9,TACATGAATATATAAAGAAAAAAAAAAAAACACACA [XGTACX_negctrl_site350],9.79
10,AAACTTGACGGACACACACACACATATATAAAAAAA [CACACA_site4577],11.6
11,AACACGCGCAGACACACACACACACGCACATATATA [CACACA_site7104],10.9
12,TATAAAAAAATAATAAAATAATAAAATATATAAATA [TGCATGCA_negctrl_site394],9.6
13,TATACAGATAAATACACACACACATATATATATATA [CACACA_site4845],11.2
14,ATTATAATATTGTTATGTACATAAAAATTATTGAAT [XGTACX_site4476],9.82
15,TATAAAAATAAGCACACACACAAATATATATTTATT [CACACA_site922],10.3
16,AAATTATATACCACAGTGCAAAAGGCAGGTATACGT,9.91
17,TGGTAATCCACATACACACACACATACACATATATA [CACACA_site2727],10.3
18,AAAAAAAAAAAACACACACACACAAATACATACACA [CACACA_site706],10.7
19,AATCCTTACGGACACACACACACGAATAAATAAAAA [CACACA_site4422],11
20,TAAATCCGCACGCACACACACATATTAATAAAAAAA [CACACA_site7800],10.5
21,GTATCTCATTATTCGTGTACTAAACACATAAAAATA [XGTACX_site2262],9.58
22,TGTTTTTTATTTAATTGTACGAATTAAAAAAAATAA [XGTACX_site3009],9.1

row,Sequence,gcPBM binding intensity (ln)
1,CATATATACCTATATACACACATATAGATTTATATA [CACACA_site6451],9.78
2,AAGAATACACCACGCACACACACTTGAGAAAAAATA [CACACA_site3828],11.2
3,TATATATATATAGACACACACACACCCATATATATA [CACACA_site4117],10.9
4,AAGAAAAAAAAAAAAACACACATATATATATATATA [CACACA_site2027],10.2
5,TACGGTTGTTTATTTTGTACGTAAAAAATATATTAT [XGTACX_site8393],9.7
6,AAATTCCACGAACACACACACATATAAATAAATAAA [CACACA_site6697],10.6
7,TTTAATCAAATTAAAAGTACAGAATTGTTCATGTAG [XGTACX_site1229],9.53
8,TTTTCTTGTAAATTACGTACGAATGTGTAGAGAAAT [XGTACX_site1339],9.47
9,AAAAAAAAAAAAAACACACACACAAAAAAAAATATA [CACACA_site1104],11.3
10,AAAAAAATAAGACACACACACAAAAAAATAAAAATA [CACACA_site6357],10.6
11,CACAAACAAAAACACACACACACACCCACAAAAATG [CACACA_site2429],11
12,TAACATATTATATATACATGCATACGTGAACTAATC [TGCATGCA_site888],9.72
13,AATATATATATATATACACACACACCGATATATATA [CACACA_site8158],11.2
14,TTTTTTAAAAAAGTTTTCTGTATTTATATATATATA [CACACA_negctrl_site31],9.48
15,TATATATATATATACACACACACACCCCAAAGCGTA [CACACA_site64],11.1
16,AATAAAAAAAAATGCACACATATATATATATATATA [CACACA_site2421],9.71
17,TCAAAGCACCCATACACACACATATATATATATATA [CACACA_site4317],10.5
18,TATTATTTTTCATATGCATGCAAAAATAAAAAAATA [TGCATGCA_site350],9.31
19,TATATAATATATATGACACACATATTTATATAAATA [CACACA_site4054],9.57
20,AAAAAATAAAAAAAAACACACACATACAAGCATATA [CACACA_site8451],11.1
21,GGATTTATTATATATACACACATACATATATATATA [CACACA_site8669],9.88
22,AAAATACATAAACACACACACACACCGATATATATA [CACACA_site9186],11.6
